Bioassay records: PubChem, National Center for Advancing Translational Sciences (NCATS)
Most compounds without a hit are left out; they make up all but 1.3% or so of the library.
PTHR1 ag – qHTS for PTHR1 Agonists: Primary Screen. Parathyroid hormone/parathyroid hormone-related peptide receptor (Homo sapiens), Q03431. HEK293 GP2 PTHR1 cells, GloSensor cAMP luminescence, 1 h. Potency, µM (top dose mostly 115 µM), usual class: activators. hit rate 0.075% among 410,000. AID 743266, 2014; further: nearly all actives have a fitted effect of over 55% in size
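HEK-293-derived GP2 cells expressing PTHR1 and a GloSensor cAMP reporter, 3,000/well, plated overnight, given luciferin plus IBMX (each 0.5 mM as added) for 1 h at 37 °C, then compound for 1 h at 37 °C. Luminescence was read after 15 min at room temperature.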
ERG Ets-DNA blk – qHTS for Small Molecule Inhibitors of the ERG Ets/DNA interaction; Transcriptional regulator ERG (Homo sapiens), P11308; fluorescence polarization, His-ERG Ets domain / labelled DNA; Potency, µM (titrated, usually from 76.9 µM), hits mostly inhibitors; hit rate 0.028% among 370,000; active means well fitted inhibition curve with a large enough effect in the polarisation, with a control signal flat; inconclusive means small, poorly fitted or top-dose-only effect, or effect the other way, or a change in a side signal; inactive means no such curve, though single readings can be large or run the other way; the % refers to the polarisation;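 further: polarization taken with two DNA probes labelled with fluorescein and Texas red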
Target sequence (P11308 whole entry, looked up, the tested form may be a part): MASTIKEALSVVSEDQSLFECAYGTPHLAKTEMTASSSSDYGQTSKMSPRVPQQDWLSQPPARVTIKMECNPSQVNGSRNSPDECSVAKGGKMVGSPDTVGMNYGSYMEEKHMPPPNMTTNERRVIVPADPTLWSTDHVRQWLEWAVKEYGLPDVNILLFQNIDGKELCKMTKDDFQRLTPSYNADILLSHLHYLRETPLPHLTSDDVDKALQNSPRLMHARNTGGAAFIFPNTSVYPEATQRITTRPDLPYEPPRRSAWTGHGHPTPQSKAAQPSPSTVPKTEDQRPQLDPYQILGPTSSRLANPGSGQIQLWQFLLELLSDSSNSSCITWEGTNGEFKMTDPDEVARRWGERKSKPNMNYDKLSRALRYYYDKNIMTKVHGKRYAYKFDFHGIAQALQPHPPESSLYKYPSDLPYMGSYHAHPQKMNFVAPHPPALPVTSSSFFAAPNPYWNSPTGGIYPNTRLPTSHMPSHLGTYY
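His-tagged ERG Ets domain (1 uM in the protein solution; 300mM KCl, 50mM Tris-HCl, 1mM EDTA, 1mM DTT, pH 7.5) received compound, then a probe mix of 5 nM fluorescein-DNA and 100nM Texas-615-DNA. Fluorescence polarization was read for both dyes.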
12-LOX inh – Primary qHTS assay for inhibitors of human arachidonate 12S-lipoxygenase (ALOX12): Round 2. Potency, µM (top dose mostly 108 µM), usual class: inhibitors. purified 12hLO, xylenol orange hydroperoxide absorbance. Polyunsaturated fatty acid lipoxygenase ALOX12 (Homo sapiens), P18054. hit rate 1.1% among 580,000
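Purified human 12hLO at 150 nM in 25 mM Hepes, 0.01% Triton X-100, pH 7.0, preincubated 15 min at room temperature with compound. Reaction started with 40 uM arachidonic acid, 30 min at room temperature. Hydroperoxide measured by Fe-xylenol orange, 573/405 nm absorbance ratio.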
miR-21 reporter – qHTS Assay for Modulators of miRNAs and/orActivators of miR-21; 340,000 tested, under 10 active; HeLa miR-21 FLuc reporter, luciferase, 48 h; Potency, µM (top dose mostly 38.3 µM), hits mostly activators;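 further: miR-21 action dims this reporter so a rising signal means less miR-21 action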
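HeLa cells stably expressing CMV-driven firefly luciferase with a downstream miR-21 binding sequence, endogenously expressing miR-21, were treated with titrations (up to about 40uM final) for 48 hours at 37 degree Celsius. Luciferase luminescence was read after lysis.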
Giardia kill – Small Molecules that selectively kill Giardia lamblia: qHTS | Giardia lamblia trophozoite viability | activity change, % at 7.66 µM, hits read low | hit rate 0.15% among 340,000; in the data active means activity change below about -80%; inconclusive means between about -30% and that limit;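 further: parasites exposed to compound for two days anaerobically before the ATP read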
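Luminescence from cellular ATP indicates surviving trophozoites (100 cells/well) following 48 hrs anaerobic compound treatment at 37 deg C; signal develops 15-30 min at room temperature.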
PINK1 modulator – A Quantitative High throughput Screen to Identify Chemical Modulators of PINK1 Expression | PINK1 immunofluorescence, high-content cytometry, 24 h | Potency, µM (titrated, usually from 76.6 µM), actives largely listed as activators | hit rate 0.2% among 410,000; active means well fitted activation curve with a large enough effect; inconclusive means small, poorly fitted or top-dose-only effect; cell line not stated here; further: nearly all actives have a fitted effect of over 65% in size
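Fluorescence from anti-PINK1 antibody, together with nuclear and cell stains, was scanned on a laser-scanning cytometer. Before staining, stable-line cells were incubated 24 hours with compounds at 5 concentrations; primary antibody 12 h at 10 degrees C.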
Each line names hits and unclear results; the compound was inactive in the other large screens. Unless noted, the call rests on the fitted dose curve; in most records, active means well fitted curve in the direction sought with a large enough effect; inconclusive means small, poorly fitted or top-dose-only effect, or another doubt; inactive means no such curve, though single readings can be large; an effect the other way counts as inactive or inconclusive.

COC(=O)c1ccc(/C=N/OCC(=O)NCCc2ccc(OC)c(OC)c2)cc1	none
COC(=O)[C@@H]1Cc2ncn(C)c2CN1S(=O)(=O)c1ccc(OC)cc1	12-LOX inh 32µM (no result: PTHR1 ag, ERG Ets-DNA blk, miR-21 reporter, Giardia kill, PINK1 modulator)
CCc1cc2c(N3CCCC(C(=O)NCc4ccc(F)cc4)C3)ncnc2s1 (stereo not given)	none (no result: PTHR1 ag, ERG Ets-DNA blk, miR-21 reporter, Giardia kill, PINK1 modulator)
O=C(c1ccccc1)N(CCCl)C(=O)N(CCCl)C(=O)c1ccccc1	12-LOX inh 10µM (no result: ERG Ets-DNA blk, miR-21 reporter, Giardia kill)
CCN(CC)CCCNC(=O)CCC(=O)Nc1ccc2nc(N3CCC(C)CC3)cc(C)c2c1	12-LOX inh inconclusive
Clc1ccc(OCCOCCN2CCc3ccccc3C2)c(Cl)c1	12-LOX inh inconclusive
CC(C)c1nc(-c2ccccc2)c(-c2ccccc2)[nH]1	none
CCN(CC)c1ccc(C2Nc3cccc4cccc(c34)N2)cc1	12-LOX inh inconclusive
CCOC(=O)/C(C(N)=NCCCO)=C(/O)c1ccccc1	PINK1 modulator 14µM
O=C(O)c1ccc(/C=N/Nc2ccc(F)cc2F)cc1	12-LOX inh inconclusive
Oc1ccc(/C=N/N=C(c2ccccc2)c2ccccc2)c(O)c1O	12-LOX inh 40µM
Fc1ccc(C(Nc2ccccn2)c2c[nH]c3ccccc23)cc1 (stereo not given)	12-LOX inh 6.3µM
Nc1[nH]c(C(=O)c2ccccc2)c(-c2ccc(Br)cc2)c1C(=O)c1ccc(Br)cc1	12-LOX inh inconclusive (no result: ERG Ets-DNA blk, miR-21 reporter, Giardia kill)
CCCc1n[nH]c2c1/C(=N\OCC)CC(C)(C)C2	PTHR1 ag inconclusive, 12-LOX inh 40µM
O=C1NC(Cc2ccc(O)cc2)c2nc3ccc(Cl)cc3c(=O)n2-c2cc(Cl)ccc21 (stereo not given)	none (no result: PTHR1 ag, ERG Ets-DNA blk, miR-21 reporter, Giardia kill, PINK1 modulator)
OC(CC#CCN1CCCCCC1)(c1ccccc1)c1ccc(-c2ccccc2)cc1 (stereo not given)	12-LOX inh 18µM (no result: PTHR1 ag, ERG Ets-DNA blk, miR-21 reporter, Giardia kill, PINK1 modulator)
C(=N\N=C(c1ccccc1)c1ccccc1)/c1ccncc1	none (no result: PTHR1 ag, ERG Ets-DNA blk, miR-21 reporter, Giardia kill, PINK1 modulator)
Cc1cc2c(N)cccc2nn1	ERG Ets-DNA blk 11µM
CCCCCCCCC/C=N/NC(=S)NC1CCCCC1	12-LOX inh 28µM (no result: PTHR1 ag, ERG Ets-DNA blk, miR-21 reporter, Giardia kill, PINK1 modulator)
N#C/C(=C\c1ccc(O)c([N+](=O)[O-])c1)c1nc2ccccc2s1	ERG Ets-DNA blk inconclusive, 12-LOX inh 22µM, Giardia kill inconclusive, PINK1 modulator inconclusive
CCN1C(=O)N[C@@H](c2cccc(F)c2)C(C(C)=O)=C1C	none (no result: miR-21 reporter)
Nc1[nH]c(C(=O)c2ccccc2)c(-c2ccc(Br)cc2)c1C(=O)c1cccs1	12-LOX inh 40µM (no result: ERG Ets-DNA blk, miR-21 reporter, Giardia kill)
O[C@@H]1[C@@H](Cn2cc(-c3cccnc3)nn2)C[C@@H](NCc2nccs2)[C@@H]1O	none (no result: PTHR1 ag, ERG Ets-DNA blk, miR-21 reporter, Giardia kill, PINK1 modulator)
Fc1ccc(N/N=C/c2ccncc2)c(F)c1	12-LOX inh inconclusive
CCN(CC)S(=O)(=O)c1cccc(C(=O)N/N=C/c2ccc(O)c(O)c2O)c1	12-LOX inh inconclusive
C/C(=N\NC(=S)NCCc1ccccc1)c1ccc(Cl)cc1Cl	12-LOX inh 45µM
CCc1n[nH]c2c1/C(=N\O)CC(C)(C)C2	none
CSc1ccc(/C=N/Nc2ccc(F)cc2F)cc1	12-LOX inh 1.8µM (no result: PTHR1 ag, ERG Ets-DNA blk, miR-21 reporter, Giardia kill, PINK1 modulator)
NNc1cc(Cl)c(Cl)cc1[N+](=O)[O-]	none (no result: PTHR1 ag, ERG Ets-DNA blk, miR-21 reporter, Giardia kill, PINK1 modulator)
Cc1[nH]n(-c2ccccc2)c(=S)c1C=NCCCN=Cc1c(C)[nH]n(-c2ccccc2)c1=S	12-LOX inh 11µM
O=C(c1ccccc1)N(C(=O)c1ccccc1)c1ccccc1	none (no result: ERG Ets-DNA blk, miR-21 reporter, Giardia kill)
CCNC(=S)NN=C1c2ccccc2-c2ccccc21	12-LOX inh 35µM
O=C(c1ccc(F)cc1Cl)N1CCC2(CC1)NC(=O)N(c1ccccc1Cl)N2	12-LOX inh 1.4µM (no result: PTHR1 ag, ERG Ets-DNA blk, miR-21 reporter, Giardia kill, PINK1 modulator)
Cc1nn2c(c1-c1ccccc1[S+](C)(=O)[O-])N(Cc1ccc(C(=O)O)s1)CCC2	12-LOX inh 32µM (no result: PTHR1 ag, ERG Ets-DNA blk, miR-21 reporter, Giardia kill, PINK1 modulator)
O=C(COc1ccc(F)cc1)N1CCC2(CC1)NC(=O)N(c1ccccc1Cl)N2	12-LOX inh 1.4µM (no result: PTHR1 ag, ERG Ets-DNA blk, miR-21 reporter, Giardia kill, PINK1 modulator)
Cc1ccc(C(=O)/C=C/c2ccc(F)cc2)o1	none
